# An excerpt weighted towards active compounds, which were near 2.3% of everything screened.
# Tau fibril ThT: blocks human tau fibril formation measured by thioflavin T | Potency, µM (highest dose often 57.4 µM), hits mostly inhibitors | AID 1460 | 270,000 compounds, 2.1% hits | P10636 | recombinant tau K18 P301L, heparin-induced fibrillization, ThT fluorescence; further: nearly all actives have a fitted effect of over 55% in size
# Target sequence (P10636 561-689 P618L limits assumed): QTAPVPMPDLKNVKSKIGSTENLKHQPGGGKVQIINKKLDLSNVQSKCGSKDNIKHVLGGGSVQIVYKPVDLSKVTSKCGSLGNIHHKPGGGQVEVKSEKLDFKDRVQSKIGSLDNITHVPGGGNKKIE
#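 Tau K18 P301L fragment (15 uM unlabeled plus 0.24 uM Alexa 594-labeled) in 100 mM sodium acetate pH 7 with compound, fibrillization induced by 20 uM heparin for 6 hr at 37 C. Thioflavin T (30 uM) added, fluorescence read after 1 hr (ex 450, em 510 nm).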
# USP1-UAF1 inh: inhibitors of human USP1/UAF1 deubiquitinase; O94782; recombinant USP1/UAF1, Ub-Rhodamine cleavage fluorescence; Potency, µM (titrated, usually from 57.1 µM), usual class: inhibitors; 390,000 compounds, 0.23% hits; AID 743255; further: nearly all actives have a fitted effect of over 60% in size
#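 In this screen, compounds sit with the deubiquitinase complex (1nM) for 15 min at room temperature before Ub-Rho is added at 150nM final. Fluorescence rise is then followed for 6 reads every 60 seconds.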
# Tau fibril FP: blocks human tau fibril formation measured by polarization. K18 P301L tau heparin fibrillization, Alexa594 FP, 6 h. Potency, µM (doses to about 57.7 µM), usual class: inhibitors. 280,000 compounds, 0.39% hits; further: nearly all actives have a fitted effect of over 55% in size
#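 Read-out: fluorescence polarization of Alexa 594-labeled tau (0.24 uM), 555 nm excitation, 632 nm emission. Mixtures held 15 uM unlabeled K18 P301L, compound and 20 uM heparin, pH 7 acetate buffer, incubated 6 hr at 37 C.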
# FBPA coupling cs: inhibits coupling enzyme system, counter-screen for aldolase hits | activity change, negative = inhibition, % at 58.2 µM, hits read low | AID 2472 | coupling enzyme system counterscreen, AmpLite Red fluorescence | 290,000 compounds, 0.67% hits; in the data active means activity change below about -30%
#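 Activity here indicates interference with the coupling reaction, not aldolase inhibition. Compounds at 57.5 uM final met coupling enzymes for 10 min at RT; substrate and AmpLite Red detection followed, with a 525/598 nm fluorescence read after 20 min.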
# Tau fluor cs: counter-screen for tau fibril formation inhibitors. tau K18 P301L (four-repeat tau fragment) Alexa594 fluorescence, heparin fibrillization. AID 1463. Potency, µM (series often up to 57.7 µM). 280,000 compounds, 0.93% hits; further: nearly all actives have a fitted effect of over 55% in size
#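 Human K18 P301L tau (15 uM unlabeled plus 0.24 uM Alexa 594-labeled, final) in 100 mM sodium acetate pH 7 was mixed with compound and 20 uM heparin and incubated 6 hr at 37 C.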
# Numbers stand for hits; n = inactive; u = inconclusive; x = no result shown; [ ] = dose if it differs, or a comment. Unless noted, the call rests on the fitted dose curve; in most records, active means well fitted curve in the direction sought with a large enough effect; inconclusive means small, poorly fitted or top-dose-only effect, or another doubt; inactive means no such curve, though single readings can be large; an effect the other way counts as inactive or inconclusive.
SMILES,Tau fibril ThT,USP1-UAF1 inh,Tau fibril FP,FBPA coupling cs,Tau fluor cs
COc1cc(O)ccc1/C=N/NC(=O)c1ccc([N+](=O)[O-])cc1,u,n,n,n,n
O=C(Nc1ccc(Cl)cc1)Nc1nc(-c2sccc2Br)cs1,u,n,u,n,u
O=C(c1ccc(Cl)cc1)N1CCN(c2ccc([N+](=O)[O-])c(NCc3cccnc3)c2)CC1,x,n,x,x,x
CC1=NOC(=O)/C1=C\c1ccc(-c2ccc(Cl)cc2Cl)o1,20µM,u,n,n,u
N#Cc1c(N)sc(=S)c2c1CCN(Cc1ccccc1)C2,1.3µM,x,u,-59,u
COc1cccc(-c2nc(SCC(=O)Nc3ccc4c(c3)OCCO4)c(-c3ccc(C)cc3)[nH]2)c1,u,n,u,x,5µM[quencher]
O=C(Nc1ccnn1C1CCN(C(=O)c2cc(Cl)ccc2F)CC1)C1CCOC1 (centres undefined),x,n,x,n,x
CC(=O)Nc1sc(N)nc1-c1ccccc1,n,u,n,n,n
COc1ccc(F)cc1NC(=O)C1CCN(c2nc(-c3ccc(OC)c(OC)c3)no2)CC1,n,n,n,x,u
COc1cccc(-c2nnc3n2N=C(c2ccc(OC)cc2OC)CS3)c1,x,x,x,n,x
CCOC(=O)c1ccc(NC(=O)c2nc[nH]c2C(=O)N[C@@H](CC(C)C)C(=O)OCc2ccccc2)cc1,u,n,8.9µM,n,n
O=C(/C=C/c1ccccc1)Nc1ncn[nH]1,10µM,n,u,n,n
COc1ccc(CCNc2nc(-c3sc(N)nc3C)cs2)cc1OC,14µM,n,u,n,u
CC1(C)CC(=O)C(C(c2ccco2)C2C(=O)CC(C)(C)CC2=O)C(=O)C1,28µM,n,u,n,n
Cc1nc(N)sc1-c1csc(N(C)c2ccc(O)cc2)n1,15.8µM,n,u,n,u
CCOc1ccccc1C(=O)Nc1c(NC)c2ccccc2oc1=O,u,n,n,x,n
COc1cc(NCCCC(C)N)c2ncccc2c1 (centres undefined),25µM,5µM,u,-58,u
O=C(O)c1cc([N+](=O)[O-])c(Sc2nc3ccccc3[nH]2)c([N+](=O)[O-])c1,x,n,x,n,x
Nc1c2c(nc3ccc(Br)cc13)N(Cc1ccccc1)CC2,u,n,n,n,u
Nn1cnnc1N/N=C\c1ccc(-c2ccccc2[N+](=O)[O-])o1,7.94µM,u,u,-49.2,u
Cc1ccc(C(CC(=O)Nc2cc(C)cc(C)c2)N2Cc3ccccc3C2=O)cc1 (centres undefined),n,n,n,x,n
Cc1ccc(CN(C(=O)COc2ccc(Cl)c(C)c2)C2CCS(=O)(=O)C2)o1 (centres undefined),n,n,n,x,n
Nc1nn(-c2ccccc2)c(N)c1N=Nc1ccccc1F,4.5µM,n,n,n,u
C#CCOc1ccc(C(=O)N(C)c2ccccc2I)cc1,x,x,x,n,x
CC(=O)c1cccc(Nc2cc(C)nc3nc(Cc4ccccc4)nn23)c1,n,n,n,x,n
SMILES,Tau fibril ThT,USP1-UAF1 inh,Tau fibril FP,FBPA coupling cs,Tau fluor cs
O=C(O)c1ccc(Cl)c(S(=O)(=O)Nc2ccc3[nH]c(=O)[nH]c3c2)c1,14µM,n,u,n,u
CSc1nc(O)c(C(c2ccc(O)cc2)c2c(O)nc(SC)[nH]c2=O)c(=O)[nH]1,x,n,x,n,x
CCOc1cc(/C=C2\SC(N)=NC2=O)ccc1O,x,n,x,n,x
Brc1ccc(-c2csc(Nc3nc(-c4ccc(Br)cc4)cs3)n2)cc1,u,n,n,n,8.9µM[quencher]
CCOc1ccc(NC(=S)N(CCc2c(C)[nH]c3ccccc23)Cc2ccco2)cc1,u,u,u,n,12.6µM[quencher]
CC1CCN(Cc2c(O)ccc3c2O/C(=C\c2ccco2)C3=O)CC1,u,31.6µM,n,n,n
O=C(/C=C/c1ccc(O)c(O)c1)c1ccccc1O,13µM,n,u,n,u
C[C@H](CO)N1C[C@H](C)[C@H](CN(C)C(=O)Nc2ccc(C(C)(C)C)cc2)OCc2cnnn2CCCC1=O,x,n,x,x,x
COc1ccc(C)cc1NC(=O)Nc1ccccc1OCc1cc(=O)n2ccccc2n1,u,u,n,x,u
